Several values for one entry are separate records, joined by “and”; a condition that tells them apart may be missing. Equal entries are not always repeated. Activity calls are given as the source filed them. Unless noted, calls come from the whole dose curve; as a rule, active = well fitted curve in the direction sought with a large enough effect in the repeat runs; inconclusive = weak or mixed curves; inactive = no such curve, though single readings can be large; an effect the other way counts as inactive or inconclusive.

Assay [1] is described as follows: qHTS assay for identifying genotoxic compounds that show differential cytotoxicity against isogenic chicken DT40 cell lines with known DNA damage response pathways - Rev3 mutant cell line (AID 743014). Note: nearly all actives have a fitted effect of over 55% in size. Note: potency is the fitted concentration of half-maximal effect.
Assay [2] can be described thus: qHTS assay to identify small molecule antagonists of the androgen receptor (AR) signaling pathway - cell viability counter screen (AID 743033; note: nearly all actives have a fitted effect of over 45% in size; note: potency is the fitted concentration of half-maximal effect). In general terms: In qHTS, concentration-response curves come from the screen itself.
The nature of assay [3]: qHTS assay to identify small molecule antagonists of the androgen receptor (AR) signaling pathway using the MDA cell line - cell viability counter screen (AID 743041; note: nearly all actives have a fitted effect of over 45% in size; note: potency is the fitted concentration of half-maximal effect). The method, boiled down: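 Cytotoxicity counter screen: MDA-kb2 AR-luc cells, compound + R1881, 16 h, 37C, 0% CO2; CellTiter-Fluor added at 15.5 h, fluorescence read after 30 min.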
Assay [4] can be described thus: qHTS assay to identify small molecule antagonists of the thyroid receptor (TR) signaling pathway - cell viability counter screen (AID 743064). Note: nearly all actives have a fitted effect of over 50% in size. Note: potency is the fitted concentration of half-maximal effect. In short, it runs like this:
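In rat pituitary GH3.TRE-Luc reporter cells co-exposed to compound and 1 nM T3 for 23.5 h, cytotoxicity was assessed with CellTiter-Fluor in the same wells, read by fluorescence.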

The nature of assay [5]: qHTS assay to identify small molecule antagonists of the thyroid receptor (TR) signaling pathway (AID 743065). Note: potency is the fitted concentration of half-maximal effect; nearly all actives have a fitted effect of over 55% in size. In short, it runs like this: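 GH3.TRE-Luc rat pituitary cells (two TREs driving luciferase) were dosed with compound, then stimulated with 1 nM T3 (final) for 23.5 h at 37 C. ONE-Glo luminescence was the read-out, with CellTiter-Fluor fluorescence as the cytotoxicity counter-screen.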

Assay [6] deals with thyroid hormone receptor (rat, GH3 cells). The assay is described as follows: qHTS assay to identify small molecule agonists of the thyroid receptor (TR) signaling pathway (AID 743066; calls by dose curve).
The target in assay [7] is Estrogen receptor (Homo sapiens) (UniProt P03372). The assay is described as follows: qHTS assay to identify small molecule antagonists of the estrogen receptor alpha (ER-alpha) signaling pathway (AID 743069; active = well fitted curve in the direction sought with a large enough effect in the signal ratio in the repeat runs, not every such curve was filed as active; inconclusive = weak or mixed curves, or effect the other way; inactive = no such curve, though single readings can be large or run the other way; the % refers to the signal ratio; note: potency is the fitted concentration of half-maximal effect). The method, boiled down: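 Beta-lactamase FRET fluorescence is read after 2 hr at room temperature with LiveBLAzer B/G substrate. Before that, ER-alpha-bla HEK293 cells sit 4 hr after plating, then receive compound plus 17beta-estradiol and incubate 18 hr at 37C.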

Assay [8] is described as follows: qHTS assay to identify small molecule antagonists of the estrogen receptor alpha (ER-alpha) signaling pathway - cell viability counter screen (AID 743074; calls by dose curve;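 note: HEK293 cells carrying ER-alpha-UAS-bla reporter stimulated with 17beta-estradiol; nearly all actives have a fitted effect of over 45% in size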; note: potency is the fitted concentration of half-maximal effect).
Assay [9] addresses Estrogen receptor (Homo sapiens) (UniProt P03372). Put plainly: qHTS assay to identify small molecule agonists of the estrogen receptor alpha (ER-alpha) signaling pathway (AID 743075; calls by dose curve;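 note: HEK293 GripTite cells with ER-alpha and UAS-driven beta-lactamase reporter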; note: potency is the fitted concentration of half-maximal effect). To be noted: HEK293 ER-alpha-UAS-bla, beta-lactamase FRET ratio, 18 h; activation: at 70.1 µM (top of the series).
Assay [10] in a line: qHTS assay to identify small molecule antagonists of the estrogen receptor alpha (ER-alpha) signaling pathway using the BG1 cell line (AID 743080; calls by dose curve;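 note: BG1 cells stimulated with 17beta-estradiol alongside compound; nearly all actives have a fitted effect of over 25% in size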; note: potency is the fitted concentration of half-maximal effect). The method, boiled down: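 After 5 days in phenol-red-free 10% charcoal-stripped FBS medium, BG1-Luc-4E2 cells were seeded, left 24 h at 37 C, co-treated with compounds and 17beta-estradiol for 21.5 h, then assayed for viability and luciferase.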

Assay [11] in a line: qHTS assay to identify small molecule antagonists of the estrogen receptor alpha (ER-alpha) signaling pathway using the BG1 cell line - cell viability counter screen (AID 743081).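 Note: compound given together with 17beta-estradiol as the ER stimulus; nearly all actives have a fitted effect of over 45% in size.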 Note: potency is the fitted concentration of half-maximal effect.
Assay [12] has as its target Aromatase (Homo sapiens) (UniProt P11511). Put plainly: qHTS assay to identify aromatase inhibitors (AID 743083). Note: nearly all actives have a fitted effect of over 55% in size. Note: potency is the fitted concentration of half-maximal effect.
A short description of assay [13]: qHTS assay for identifying genotoxic compounds that show differential cytotoxicity against isogenic chicken DT40 cell lines with known DNA damage response pathways - wild type cell line (AID 743012). Note: potency is the fitted concentration of half-maximal effect; nearly all actives have a fitted effect of over 60% in size. In short, it runs like this:
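Endpoint: CellTiter-Glo luminescence, 30 min RT. Cells: wild type DT40, 300/well. Exposure: compounds in DMSO, 40 h, 37 C/5% CO2, after ~0.5 h pre-incubation.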

Assay [14] in a line: qHTS assay for identifying genotoxic compounds that show differential cytotoxicity against isogenic chicken DT40 cell lines with known DNA damage response pathways - Rad54/Ku70 mutant cell line (AID 743015). Note: potency is the fitted concentration of half-maximal effect; nearly all actives have a fitted effect of over 60% in size.
Assay [15] addresses Androgen receptor (Homo sapiens) (UniProt P10275). The assay is described as follows: qHTS assay to identify small molecule agonists of the androgen receptor (AR) signaling pathway using the MDA cell line (AID 743040; note: nearly all actives have a fitted effect of over 20% in size). The method, boiled down:
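Luciferase read-out, ONE-Glo, 30 min RT. Cells: MDA-kb2 AR-luc, MMTV promoter with AR and GR response elements. Compound exposure 16 h, 37C, 0% CO2, after 5 h pre-incubation. qHTS agonist mode.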

The target is the same in assay [16]. The assay is described as follows: qHTS assay to identify small molecule agonists of the androgen receptor (AR) signaling pathway (AID 743036; active = well fitted activation curve with a large enough effect in the signal ratio in the repeat runs, with a control signal flat, not every such curve was filed as active; inconclusive = weak or mixed curves, or effect the other way; inactive = no such curve, though single readings can be large or run the other way; the % refers to the signal ratio). The method, boiled down: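 Cell-based FRET reporter assay: HEK293 line with a UAS-beta-lactamase construct, compounds added in DMSO, 16 h exposure at 37C, then 2 h substrate step at room temperature and fluorescence intensity read.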

Assay [17] has the same target. Put plainly: qHTS assay to identify small molecule antagonists of the androgen receptor (AR) signaling pathway using the MDA cell line (AID 743042; note: potency is the fitted concentration of half-maximal effect; nearly all actives have a fitted effect of over 55% in size). In short, it runs like this:
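MDA-kb2 breast carcinoma cells carrying MMTV-luciferase (AR/GR responsive) were co-treated with compounds and the agonist R1881 for 16 h at 37C. Inhibition read as ONE-Glo luminescence; CellTiter-Fluor fluorescence measured in parallel for cytotoxicity.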

For assay [18] the target is unchanged. Put plainly: qHTS assay to identify small molecule antagonists of the androgen receptor (AR) signaling pathway (AID 743035; active = well fitted inhibition curve with a large enough effect in the signal ratio in the repeat runs, not every such curve was filed as active; inconclusive = weak or mixed curves, or effect the other way; inactive = no such curve, though single readings can be large or run the other way; the % refers to the signal ratio; note: potency is the fitted concentration of half-maximal effect). The method, boiled down:
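R1881 agonist challenge of a HEK293 UAS-beta-lactamase AR reporter line in the presence of compound (16 h, 37C); signal taken as FRET fluorescence after 2 h with LiveBLAzer B/G substrate at room temperature.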

Estrogen receptor (Homo sapiens), sequence (P03372 whole entry, looked up): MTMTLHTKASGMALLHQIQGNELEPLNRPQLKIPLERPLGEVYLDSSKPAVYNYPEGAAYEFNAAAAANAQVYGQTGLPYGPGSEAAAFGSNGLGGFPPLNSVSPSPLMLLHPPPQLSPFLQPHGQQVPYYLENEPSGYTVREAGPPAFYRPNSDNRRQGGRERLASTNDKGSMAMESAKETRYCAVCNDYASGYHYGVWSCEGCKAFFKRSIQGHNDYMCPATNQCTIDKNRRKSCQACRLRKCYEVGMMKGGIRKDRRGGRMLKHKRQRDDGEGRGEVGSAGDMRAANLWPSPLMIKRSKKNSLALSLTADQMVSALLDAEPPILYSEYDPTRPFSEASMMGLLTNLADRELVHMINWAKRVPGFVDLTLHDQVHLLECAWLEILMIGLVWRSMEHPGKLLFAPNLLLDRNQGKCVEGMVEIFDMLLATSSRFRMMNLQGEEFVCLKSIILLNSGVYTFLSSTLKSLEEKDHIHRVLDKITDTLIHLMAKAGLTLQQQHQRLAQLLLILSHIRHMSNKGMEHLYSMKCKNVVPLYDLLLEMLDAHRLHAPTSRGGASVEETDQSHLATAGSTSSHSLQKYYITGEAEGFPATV
Aromatase (Homo sapiens), sequence (P11511 whole entry, looked up): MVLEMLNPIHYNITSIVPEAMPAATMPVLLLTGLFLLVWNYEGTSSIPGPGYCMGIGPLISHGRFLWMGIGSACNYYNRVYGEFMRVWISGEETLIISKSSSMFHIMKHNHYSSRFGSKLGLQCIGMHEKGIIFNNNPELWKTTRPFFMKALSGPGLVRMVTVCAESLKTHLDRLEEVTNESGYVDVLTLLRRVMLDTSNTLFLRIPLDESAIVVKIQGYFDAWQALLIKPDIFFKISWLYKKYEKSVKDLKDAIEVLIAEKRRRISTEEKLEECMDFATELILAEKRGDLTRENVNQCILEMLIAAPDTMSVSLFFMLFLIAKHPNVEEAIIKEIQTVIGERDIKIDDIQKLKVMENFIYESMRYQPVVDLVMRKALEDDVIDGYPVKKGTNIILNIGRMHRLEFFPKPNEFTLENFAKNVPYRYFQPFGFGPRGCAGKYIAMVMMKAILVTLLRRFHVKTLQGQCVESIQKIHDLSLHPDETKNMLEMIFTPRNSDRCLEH
Androgen receptor (Homo sapiens), sequence (P10275 whole entry, looked up): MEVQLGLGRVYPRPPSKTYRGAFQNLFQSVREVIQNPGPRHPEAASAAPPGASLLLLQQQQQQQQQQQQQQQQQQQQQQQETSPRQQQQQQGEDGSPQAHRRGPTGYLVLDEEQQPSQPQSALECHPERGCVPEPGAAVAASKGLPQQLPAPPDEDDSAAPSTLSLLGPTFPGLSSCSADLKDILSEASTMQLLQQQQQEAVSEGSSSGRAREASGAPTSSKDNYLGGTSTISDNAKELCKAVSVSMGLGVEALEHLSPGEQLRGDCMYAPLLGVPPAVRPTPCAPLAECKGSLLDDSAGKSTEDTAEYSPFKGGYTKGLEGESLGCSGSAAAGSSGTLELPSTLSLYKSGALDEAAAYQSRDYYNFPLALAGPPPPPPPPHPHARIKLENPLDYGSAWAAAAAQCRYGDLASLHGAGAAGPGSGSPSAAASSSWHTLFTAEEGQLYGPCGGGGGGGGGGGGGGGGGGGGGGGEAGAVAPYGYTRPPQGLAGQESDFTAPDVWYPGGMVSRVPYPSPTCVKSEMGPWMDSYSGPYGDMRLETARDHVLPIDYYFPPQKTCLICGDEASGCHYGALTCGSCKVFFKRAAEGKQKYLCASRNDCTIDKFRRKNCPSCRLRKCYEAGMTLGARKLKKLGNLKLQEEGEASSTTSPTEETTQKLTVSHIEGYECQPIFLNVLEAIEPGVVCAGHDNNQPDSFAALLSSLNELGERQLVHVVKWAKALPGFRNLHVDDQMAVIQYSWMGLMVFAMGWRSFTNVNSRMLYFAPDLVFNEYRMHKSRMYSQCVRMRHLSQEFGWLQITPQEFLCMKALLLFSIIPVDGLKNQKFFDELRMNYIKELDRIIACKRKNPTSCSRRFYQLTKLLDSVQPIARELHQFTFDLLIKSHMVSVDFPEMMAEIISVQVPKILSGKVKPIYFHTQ

As for `CCCCC(CC)COP(=O)(O)OCC(CC)CCCC` (configuration not stated), the Potency result in [1], in [2], in assay [3], in [6], in assay [9] and in assay [10] was “inactive” in each case. Also, the Potency result in assay [11] and in assay [12] was “inactive” in each case. The Potency in assay [4] was 27.4 µM (active); in [5] it was 61.3 µM (active); in assay [7], 4.36 µM [inconclusive] (active); in assay [8], 39 µM (active).

With `C/C=C1/C(=O)C[C@H]2[C@@H]3CCC4=CC(=O)CC[C@]4(C)[C@H]3CC[C@]12C`, the Potency was 21.6 µM (active) in assay [13], 13.6 µM (active) in [1], 19.3 µM (active) in [14] and 9.66 µM (active) in assay [5]. Further, the Potency entry in [3], in assay [4], in [6], in assay [8], in assay [9] and in assay [11] was “inactive” each time.

In the case of `OCc1c[nH]c2ccccc12`, the Potency was 30.6 µM (active) in [13]; 51.4 µM (active) in assay [1]; 64.8 µM (active) in assay [14]; 62.9 µM (active) in [4]; 54.5 µM (active) in assay [5]; 4.36 µM [fluorescent] (active) in [9]. Also, the Potency in [12] is 33.4 µM (active). Also, the Potency result in assay [15] and in assay [6] was “inactive” throughout.

As for `O=C(Nc1cccc([N+](=O)[O-])c1)c1cc2ccccc2cc1O`, the Potency in assay [13] is 2.17 µM (active); in assay [1], 2.17 µM (active); in assay [14] it was 2.17 µM (active); in assay [2] it was 1.38 µM (active); in assay [3] it was 10.9 µM (active); in [17] it was 6.86 µM (active). Besides, the Potency in assay [4] is 1.72 µM (active); in assay [5] it was 0.864 µM (active); in assay [8] it was 49 µM (active); in assay [10], 8.63 µM (active); in assay [12] it was 2.73 µM (active). Besides, the Potency result in [16], in [15], in assay [6] and in assay [9] was “inactive” throughout.

On to `CCCCCCCCS(=O)C(C)Cc1ccc2c(c1)OCO2` (configuration not stated), for which the Potency is 69.9 µM (active) in [1], 69.9 µM (active) in assay [14], 69.9 µM (active) in assay [4] and 62.3 µM (active) in assay [5]. Moreover, the Potency result in assay [16], in assay [15], in [6], in assay [8], in assay [9] and in [11] was “inactive” in each case.

With `CC1(C)CCC(C)(C)c2cc(C(=O)Nc3ccc(C(=O)O)cc3)ccc21`, the Potency in [13] is 24.3 µM (active); in assay [1] it was 19.3 µM (active); in assay [14], 21.7 µM (active); in assay [18], 49 µM (active); in [4], 68.6 µM (active); in assay [5], 48.6 µM (active). Further, in assay [10], the Potency is 0.0043 µM (active). The Potency result in assay [16], in assay [15], in assay [8], in [9], in assay [11] and in [12] was “inactive” each time.

As for `Cc1cc(O)c(Cl)c(C)c1Cl`, the Potency in assay [13] was 24.3 µM (active); in assay [1], 24.3 µM (active); in assay [14] it was 17.2 µM (active); in assay [2], 27.5 µM (active); in assay [17], 54.5 µM (active); in assay [4], 17.2 µM (active). Further, the Potency in assay [12] is 48.6 µM (active). The Potency entry in assay [15], in assay [6], in assay [9] and in [11] was “inactive” in each case.

With `CCCCCCCCCOC(=O)c1ccc(O)cc1`, the Potency in assay [1] is 19.1 µM (active); in assay [14] it was 19.1 µM (active); in [18], 24.2 µM (active); in assay [12], 30.2 µM (active). The Potency result in [15], in assay [6] and in [11] was “inactive” throughout.

For `CCCCCCC[N+](CC)(CC)CCCCc1ccc(Cl)cc1`, the Potency was 1.01 µM (active) in assay [13]; 1.43 µM (active) in assay [1]; 1.27 µM (active) in assay [14]; 12.7 µM (active) in assay [5]; 8.11 µM (active) in [8]. Besides, the Potency result in assay [2], in assay [4], in assay [6], in assay [9] and in assay [11] was “inactive” each time.

For the compound `CC(C)(C)NC(=O)[C@@H]1C[C@@H]2CCCC[C@@H]2CN1C[C@@H](O)[C@H](Cc1ccccc1)NC(=O)[C@H](CC(N)=O)NC(=O)c1ccc2ccccc2n1`, the Potency is 26.6 µM (active) in assay [13]; 13.3 µM (active) in assay [1]; 16.8 µM (active) and 55.2 µM (active) in [14]; 49.6 µM (active) in assay [2]; 13.3 µM (active) and 24.7 µM (active) in assay [4]; 21.1 µM (active) and 31 µM (active) in assay [5]. The Potency in [11] is 23.7 µM (active) and 49.2 µM (active); in [12] it was 29.8 µM (active) and 31 µM (active). Also, in assay [9], the Potency result is “inactive”.

Turning to `CCc1cc(Cc2cc(CC)c(N)c(CC)c2)cc(CC)c1N`, the Potency in assay [13] was 61.1 µM (active); in assay [1], 61.1 µM (active); in [14], 54.5 µM (active); in assay [4], 68.6 µM (active); in assay [7], 38.9 µM [inconclusive] (active); in assay [10] it was 61.1 µM (active). Further, the Potency entry in assay [2], in assay [3], in assay [9] and in [11] was “inactive” each time.

On to `N=C1C=CC(=C(c2ccc(N)cc2)c2ccc(N)cc2)C=C1`, for which the Potency was 9.69 µM (active) in assay [13]; 6.86 µM (active) in assay [1]; 7.7 µM (active) in assay [14]; 15.5 µM (active) in [2]; 2.19 µM (active) in assay [18]; 15.4 µM (active) in assay [3]. For the same compound, the Potency in assay [17] is 2.43 µM (active); in assay [4] it was 9.69 µM (active); in assay [8], 1.38 µM (active); in assay [11] it was 13.7 µM (active); in assay [12], 4.86 µM (active). In addition, the Potency result in assay [15] was “inactive”.

For the compound `Oc1c(Cl)cc(Cl)c2cccnc12`, the Potency in assay [13] is 3.76 µM (active); in assay [1], 3.76 µM (active); in assay [3] it was 11.1 µM (active); in [4], 9.44 µM (active); in assay [5], 6.68 µM (active); in assay [10] it was 21.1 µM (active). In [12], the Potency is 11.9 µM (active). Further, the Potency result in assay [2] and in [11] was “inactive” throughout.

Source of the values: PubChem BioAssay (Tox21).
